This passage reports Potency results from PubChem BioAssay (NCATS).

SMILES strings stand for the structures. Values without a mark were called inactive. No stated cut-off is given here; in the data, active means potency below about 10 µM; inactive means the rest.
Potency means the concentration at half of the fitted maximal effect.

Lysosomal acid glucosylceramidase (Homo sapiens), sequence (P04062 whole entry, looked up): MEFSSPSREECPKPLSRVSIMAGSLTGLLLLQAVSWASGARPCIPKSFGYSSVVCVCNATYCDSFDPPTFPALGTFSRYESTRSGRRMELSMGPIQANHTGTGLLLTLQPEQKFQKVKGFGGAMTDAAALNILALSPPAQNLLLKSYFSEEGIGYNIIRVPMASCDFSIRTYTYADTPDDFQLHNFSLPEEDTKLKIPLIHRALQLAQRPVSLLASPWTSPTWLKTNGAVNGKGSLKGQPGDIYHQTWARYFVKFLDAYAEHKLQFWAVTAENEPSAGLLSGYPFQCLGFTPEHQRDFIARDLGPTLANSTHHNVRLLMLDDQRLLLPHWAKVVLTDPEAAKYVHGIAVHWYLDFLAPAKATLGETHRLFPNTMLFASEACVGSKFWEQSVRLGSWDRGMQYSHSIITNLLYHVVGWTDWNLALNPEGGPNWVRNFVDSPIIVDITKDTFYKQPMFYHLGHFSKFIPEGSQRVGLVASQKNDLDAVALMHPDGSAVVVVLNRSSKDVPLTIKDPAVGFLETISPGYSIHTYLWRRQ

This assay addresses Lysosomal acid glucosylceramidase (Homo sapiens) (UniProt P04062). The experiment in a line: Glucocerebrosidase-p2 (AID 348). The conditions noted are these: purified GBA, blue fluorogenic substrate, 40 min. The method in brief: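 Compounds titrated from 0.6 nM upwards against 0.2 nM enzyme in pH 5.9 citric acid/KH2PO4, taurocholate, tween-20; blue fluorogenic substrate 80 uM, 40 min room temperature, stopped and read Ex 365/Em 440 for AC50.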
Regarding `O=C(O)C[C@H](Cc1ccc2c(c1)OCO2)C(=O)O`, the Potency was more than 11.4 µM. For the molecule `CC(=O)OCC(=O)[C@]12OC(C)(C)O[C@@H]1C[C@H]1[C@H]3CC=C4C[C@@H](O)CC[C@]4(C)[C@H]3CC[C@]12C`, the Potency was more than 11.4 µM. As to `COc1ccc2cc1Oc1ccc(cc1)C[C@H]1c3cc(c(OC)cc3CCN1C)Oc1c(OC)c(OC)cc3c1[C@@H](C2)N(C)CC3`, the Potency is more than 11.4 µM. Next, `N[C@@H](CSCc1ccccc1)C(=O)O`: more than 11.4 µM; `CN(C)[C@H]1C(=O)C(C(=O)NCN2CCCC2)=C(O)[C@]2(O)C(=O)C3=C(O)c4c(O)cccc4[C@](C)(O)[C@H]3C[C@H]12`: more than 11.4 µM; `CN(C)c1ccc(-c2cc(NCc3ccccc3)ncn2)cc1`: more than 11.4 µM. Take `COc1ccccc1-c1nc(NCc2ccccc2)c2ccccc2n1`: the Potency is more than 11.4 µM. As for `C[C@]12CC[C@H]3c4ccc(O)cc4CC[C@@H]3[C@H]1CC[C@@H]2OC(=O)CCC1CCCC1`, the Potency was more than 11.4 µM.

On to `Nc1nc2c(ncn2[C@@H]2C=C[C@@H](CO)C2)c(=O)[nH]1`, for which the Potency is more than 11.4 µM. For `CN(N=O)c1ccc(/C=C\c2ccnc3ccccc23)cc1` the value was more than 11.4 µM. `COc1cccc(Cn2c(=O)c(C)nc3cnc(Oc4cccc(Cl)c4)nc32)c1`: the Potency is more than 11.4 µM. Regarding `Cc1cn([C@H]2C[C@H](N=[N+]=[N-])[C@H](CO)O2)c(=O)[nH]c1=O`, the Potency is more than 11.4 µM.

As for `Cc1nc2cnc(OCc3ccccc3)nc2n(Cc2ccc(F)cc2)c1=O`, the Potency is more than 11.4 µM.

Consider `NS(=O)(=O)c1cc(C(=O)O)c(O)c2ccccc12`, for which the Potency is more than 11.4 µM.

With `CN(C)Cc1ccccc1-c1ccc2ncnc(NC3CCNCC3)c2c1`, the Potency is more than 11.4 µM. For the molecule `COc1ccc(-n2c(=O)c(C)nc3cnc(Oc4cccc(Cl)c4)nc32)cc1`, the Potency was more than 11.4 µM. As to `CSc1nc(C)cc(Nc2ccc(O)c(CN3CCOCC3)c2)n1`, the Potency was more than 11.4 µM. Turning to `O=C(O)[C@@H](S)[C@H](S)C(=O)O`, the Potency was more than 11.4 µM. Take `CNc1ncncc1-c1ccc(C(=O)N(C)C)cc1`: the Potency was more than 11.4 µM.

As for `O=C(O)c1cc(N=Nc2ccc([N+](=O)[O-])cc2)ccc1O`, the Potency was more than 11.4 µM. As to `Cc1c(C)c(C)c(CC2(C)CSC2)c(CC2(C)CSC2)c1C`, the Potency is more than 11.4 µM.

As to `CC(C)(C)NC[C@@H](O)c1ccc(O)c(CO)n1`, the Potency was more than 11.4 µM. For `CC(C)Cn1cnc2c(Sc3c([N+](=O)[O-])ncn3C)nc(N)nc21` the value was more than 11.4 µM; for `C/C(=N\O)c1cccc[n+]1Cc1ccccc1`, more than 11.4 µM.

As for `NS(=O)(=O)c1cc2c(cc1Cl)N[C@H](Cc1ccccc1)NS2(=O)=O`, the Potency is more than 11.4 µM. On to `NC(=O)[C@@H]1CCCN1Cc1ccc2c(c1)OCO2`, for which the Potency was more than 11.4 µM.
